Shown are actives, neighbours in structure and some others; about 21% of the full set was active somewhere.
Pf growth 48h = P. falciparum growth inhibition at 48 hours (one generation); P. falciparum luciferase growth in erythrocytes, 48 h; Potency, µM (titrated, usually from 28.7 µM), for inactives: top-dose activity change, negative = inhibition, usual class: inhibitors; 310,000 compounds, 5.9% hits; AID 504832; further: potency means the concentration at half of the fitted maximal effect; on the % scale 0 is the no-effect control and ±100 the full control effect
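A one-generation exposure of luciferase-tagged malaria parasites in RPMI 1640/Albumax erythrocyte culture, 37 C and 5% CO2. Inhibition is inferred from decreased luminescence after adding detection reagent.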
HCV inh = HCV inhibition; Huh7.5.1 HCVcc-Cre infection, luciferase reporter, 44 h; Potency, µM (doses to about 41.8 µM), for inactives: top-dose activity change, negative = inhibition, most hits filed as inhibitors; 340,000 compounds, 3.4% hits; further: potency means the concentration at half of the fitted maximal effect; on the % scale 0 is the no-effect control and ±100 the full control effect
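Antiviral activity was scored by luciferase reporter output from cells infected with HCVcc-Cre (~0.5 moi) in presence of compound, 44 h infection period, cells seeded 1,000/well 4 h prior.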
Shiga inhibitor = blocks Shiga toxin action in Vero cells; Vero cells, Shiga toxin protein synthesis inhibition reporter; inhibition, % at 38.7 µM; 290,000 compounds, 9.2% hits; AID 2315; in the data active means inhibition mostly above about 28%, no sharp cut-off; inactive means mostly below about 43%; further: 0% is about no effect
CHX counter = counter-screen hit for Shiga toxin inhibitors, cycloheximide; cell reporter, cycloheximide protein synthesis inhibition counterscreen; max response, %; 300,000 compounds, 12% hits; AID 2314; in the data active means max response mostly above about 13%, no sharp cut-off; inactive means mostly below about 14%; further: read at 38.3 µM for the half of the compounds with a filed dose; 0% is about no effect
HCMV inh = inhibitors of human cytomegalovirus. activity change, negative = inhibition, % at 57.5 µM. 410,000 compounds, 4.5% hits. HFF cells, HCMV-luciferase reporter, 72 h; stronger effect = lower value. AID 1259415; in the data active means activity change below about -60%; inconclusive means no clear call, values can overlap the other calls; inactive means above about -39%; further: on the % scale 0 is the no-effect control and ±100 the full control effect
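Human foreskin fibroblasts infected with luciferase-reporter HCMV at MOI 1 PFU/cell, compounds at two doses. Luciferase measured 72 h post infection; normalized to buffer-only basal and Salinomycin (10uM) controls.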
Pf growth 96h = inhibits malaria parasite growth, 96 h; P. falciparum luciferase reporter growth, 96 h; Potency, µM (titrated, usually from 28.7 µM), inactives show top-dose activity change, negative = inhibition, usual class: inhibitors; 320,000 compounds, 6.9% hits; AID 504834; further: potency means the concentration at half of the fitted maximal effect; on the % scale 0 is the no-effect control and ±100 the full control effect
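Infected RBCs, 2% Hct / 0.05% parasitemia final; luciferase-reporter P. falciparum; cpd 96 h, 37 C, 5% CO2; luciferase detection reagent; luminescence.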
HCV confirm = confirmation of hepatitis C virus inhibitors | shares compounds with HCV inh | HCVcc-Cre infectious virus cell assay, luciferase, inhibition | Potency, µM (top dose mostly 41.8 µM), inactives show top-dose activity, negative = inhibition, actives largely listed as inhibitors | 640 compounds, 78% hits | AID 720575; further: potency means the concentration at half of the fitted maximal effect; nearly all actives have a fitted effect of over 80% in size
HCV cytotox = toxic to HCV host cells, flagging false HCV inhibitors; shares compounds with HCV inh; HCV host cell line cytotoxicity counterscreen; Potency, µM (titrated, usually from 41.8 µM), for inactives: top-dose activity change, negative = cytotoxicity, most hits filed as inhibitors; 640 compounds, 22% hits; AID 720576;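 further: potency means the concentration at half of the fitted maximal effect; 44 h compound exposure; on the % scale 0 is the no-effect control and ±100 the full control effect; nearly all actives have a fitted effect of over 55% in size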
* = called active by the depositor. Unless noted, the call rests on the fitted dose curve; in most records, active means well fitted curve in the direction sought with a large enough effect; inconclusive means small, poorly fitted or top-dose-only effect, or another doubt; inactive means no such curve, though single readings can be large; an effect the other way counts as inactive or inconclusive.

Cc1nccc(-c2ccc3c(c2)OCO3)n1 was read as Pf growth 48h inconclusive, HCV inh -1%, Shiga inhibitor 14, CHX counter 13, HCMV inh inconclusive and Pf growth 96h 45%.
For CCOc1ccccc1NC(=O)CSc1nnc(Cc2ccc(OC)cc2)c(=O)n1N the results were Pf growth 48h inconclusive, HCV inh inconclusive, HCMV inh 8, Pf growth 96h inconclusive, HCV confirm 7.9µM* and HCV cytotox 26%.
`N#Cc1ccccc1CSc1ccc(-c2nc3ccccc3[nH]2)cn1` gave Pf growth 48h inconclusive, HCV inh 8.9µM*, Shiga inhibitor 79*, CHX counter 47*, HCMV inh -23, Pf growth 96h inconclusive, HCV confirm inconclusive and HCV cytotox 14µM*.
Screening COc1ccc(NC(=O)c2ccccc2OCc2c(C)noc2C)cc1OC returned Pf growth 48h -7%, HCV inh inconclusive, Shiga inhibitor -7, CHX counter 2, HCMV inh 34, Pf growth 96h -7%, HCV confirm inconclusive and HCV cytotox 15%.
`CCn1cc(/C=C/c2cc[n+](C)cc2)c2ccccc21` gave Pf growth 48h 0.37µM*, HCV inh 2.5µM*, Shiga inhibitor 22, CHX counter -2, HCMV inh -97*, Pf growth 96h 0.21µM*, HCV confirm 1.8µM* and HCV cytotox 4µM*.
`Fc1ccccc1Nc1nc(-c2ccncc2)nc2ccccc12` gave Pf growth 48h inconclusive, HCV inh 2.2µM*, Shiga inhibitor -10, CHX counter -2, HCMV inh 35, Pf growth 96h inconclusive, HCV confirm 8.9µM* and HCV cytotox 30%.
For COc1ccc(NC(=O)c2ccc(NC(=O)CCS(=O)(=O)c3cccs3)cc2)cc1OC the results were HCMV inh 15.
Screening COc1ccc(/C=C(/NC(=O)c2ccccc2)c2nc3ccc(Cl)cc3[nH]2)cc1OC returned Pf growth 48h -3%, HCV inh inconclusive, Shiga inhibitor 18, CHX counter -6, HCMV inh inconclusive and Pf growth 96h 0%.
Screening C/C(=N/Nc1nc(-c2ccccc2)cc(-c2ccc(F)cc2)n1)c1cccc(N)c1 returned Pf growth 48h inconclusive, HCV inh 8.9µM*, Shiga inhibitor 9, CHX counter 16, HCMV inh -21, Pf growth 96h -7%, HCV confirm 14µM* and HCV cytotox inconclusive.
`COC(=O)C1=C(c2ccc(-c3ccccc3)c(F)c2)C[C@@H]2CC[C@H]1N2C(=O)NCc1cccc2ccccc12` gave Pf growth 48h 1.2µM*, HCV inh inconclusive, HCMV inh 86, Pf growth 96h 1µM*, HCV confirm 11µM* and HCV cytotox 44%.
For CC(C)CN1C(=O)C(=O)N(CC(=O)N(C)CC(=O)Nc2ccc(F)cc2)C1=O the results were Pf growth 48h -13%, HCV inh 10%, HCMV inh 53 and Pf growth 96h 5%.
`Cc1nc(C)c(C(=O)N2CCCC(C(=O)c3ccc4ccccc4c3)C2)s1` (stereo not given) gave Pf growth 48h 7%, HCV inh inconclusive, Shiga inhibitor 42, CHX counter 1, HCMV inh -21 and Pf growth 96h inconclusive.
Screening C[n+]1ccc(-c2cc[n+](C)cc2)cc1 returned HCV inh 3% and HCMV inh inconclusive.
NC(=O)CC(NC(=O)c1ccc(Br)cc1)c1ccc(N2CCN(c3ccccc3)CC2)c([N+](=O)[O-])c1 (stereo not given) was read as Pf growth 48h 15%, HCV inh inconclusive, Shiga inhibitor 6, CHX counter -3, HCMV inh 19 and Pf growth 96h -15%.
CCN(CC)S(=O)(=O)c1ccc(OC)c(NC(=O)CSc2cc(Cl)ccc2Cl)c1 was read as Pf growth 48h inconclusive, HCV inh inconclusive, Shiga inhibitor 17, CHX counter -2, HCMV inh inconclusive, Pf growth 96h inconclusive, HCV confirm 22µM* and HCV cytotox 22%.
Screening CCCOc1ccc(/C=C/C(=O)Nc2ccc([N+](=O)[O-])cc2)cc1 returned Pf growth 48h inconclusive, HCV inh 3.5µM*, Shiga inhibitor -15, CHX counter -3, HCMV inh -70*, Pf growth 96h inconclusive, HCV confirm 7.9µM* and HCV cytotox 20µM*.
`COc1cc(/C=N/NC(=O)c2ccc(CN3C(=O)c4cccc5cccc3c45)cc2)cc(OC)c1O` gave Pf growth 48h 8.3µM*, HCV inh inconclusive, Shiga inhibitor -2, CHX counter 0, HCMV inh -33, Pf growth 96h inconclusive, HCV confirm inconclusive and HCV cytotox -9%.
`CCc1ccc(C2c3c(-c4cc(C)ccc4O)n[nH]c3C(=O)N2CCO)cc1` (stereo not given) gave HCMV inh 11.
For O=C(CSc1n[nH]c(-c2ccccc2Cl)n1)N1CCN(c2ccc(F)cc2)CC1 the results were HCMV inh 2.
Screening CC1(C)CC(=O)c2cc(-c3nc(-c4ccccc4)cs3)c(=O)[nH]c2C1 returned HCMV inh -4.
Nn1c(SCC(=O)NCCc2ccc(F)cc2)nnc1C1CCCCC1 was read as Pf growth 48h inconclusive, HCV inh -7%, HCMV inh -10 and Pf growth 96h inconclusive.
COc1ccc(Cl)cc1NC(=O)CCN1C(=O)c2ccccc2Sc2ncccc21 was read as HCMV inh -5.
CCOC(=O)N1CCN(C(=O)CSCC(=O)Nc2nc(-c3ccc4c(c3)OCO4)cs2)CC1 was read as Pf growth 48h inconclusive, HCV inh inconclusive, Shiga inhibitor 26, CHX counter 16, Pf growth 96h -18%, HCV confirm 16µM* and HCV cytotox -24%.
`Cc1nn(Cc2c(F)c(F)c(F)c(F)c2F)c(C)c1NC(=O)c1ccc(COc2ccc(F)cc2)o1` gave Pf growth 48h inconclusive, HCV inh 2µM*, Shiga inhibitor -14, CHX counter -1, HCMV inh inconclusive, Pf growth 96h inconclusive, HCV confirm 14µM* and HCV cytotox -23%.
For O=[N+]([O-])c1ccc(-[n+]2c(-c3ccccc3)cc(-c3ccccc3)cc2-c2ccccc2)cc1 the results were Pf growth 48h inconclusive, HCV inh -12%, CHX counter -3, HCMV inh inconclusive and Pf growth 96h 0%.
Screening C=CCN1CCc2c(cc(O)c(O)c2Cl)C(c2ccccc2)C1 (stereo not given) returned Pf growth 48h inconclusive, HCV inh inconclusive, Shiga inhibitor 8, CHX counter -1, HCMV inh 20 and Pf growth 96h inconclusive.

Screens deposited in PubChem BioAssay by National Center for Advancing Translational Sciences (NCATS).
